Measured values taken from the supplement of paper PMC6555819.

Columns and labels:
Test in all cases: PBM binding z-score (relative to random genomic background probes); higher = stronger binding; sequences stand for … in GC…GCGATTGACAGCGTAGAATGAAGG
[1] = tested on: FXR:RXRa (NR concentration 270 nM, RXRa partner concentration 90 nM)
Summary of the method: (§1)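 Each nuclear receptor dimer, without ligand, was incubated for 1 h on custom Agilent 4×180K protein-binding microarrays. Binding was detected with antibodies against each partner (one per run), and scanned fluorescence was regression-normalized. The binding z-scores are referenced to random human genomic background probes.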

[2] = tested on: LXRa:RXRa (NR concentration 270 nM, RXRa partner concentration 90 nM)
Summary of the method: as §1

[3] = tested on: LXRa homodimer (NR concentration 270 nM)
Summary of the method: as §1

[4] = tested on: LXRb:RXRa (NR concentration 270 nM, RXRa partner concentration 90 nM)
Summary of the method: as §1

[5] = tested on: LXRb homodimer (NR concentration 270 nM)
Summary of the method: as §1

[6] = tested on: PPARa:RXRa (NR concentration 270 nM, RXRa partner concentration 90 nM)
Summary of the method: as §1

[7] = tested on: PPARg:RXRa (NR concentration 180 nM, RXRa partner concentration 90 nM)
Summary of the method: as §1

[8] = tested on: PPARg:RXRa 270nM:90nM, anti-RXR (NR concentration 270 nM, RXRa partner concentration 90 nM)
Summary of the method: as §1

[9] = tested on: PPARg:RXRa 30nM:10nM, anti-RXR (NR concentration 30 nM, RXRa partner concentration 10 nM)
Summary of the method: as §1

[10] = tested on: PPARg:RXRa 90nM:30nM, anti-RXR (NR concentration 90 nM, RXRa partner concentration 30 nM)
Summary of the method: as §1

Sequence | PBM binding z-score [1] | PBM binding z-score [2] | PBM binding z-score [3] | PBM binding z-score [4] | PBM binding z-score [5] | PBM binding z-score [6] | PBM binding z-score [7] | PBM binding z-score [8] | PBM binding z-score [9] | PBM binding z-score [10]
CGAACTAGGTCAAGGTCAGTGAATCTCCGCACGC | 4.73 | 3.81 | 1.23 | 2.95 | 0.0681 | 5.17 | 8.71 | 6.93 | 4.44 | 7.24
TTACCAAGGTGTAGGTCGTTGATCCCTCTGTAGA | 0.674 | 1.15 | 0.0593 | 0.801 | -0.638 | 0.814 | -0.0136 | 1.68 | 0.61 | 1.52
GCTACTAGTTGAAAGGGCAACCGAATGATTCTCG | 0.0739 | 0.67 | -0.0669 | 0.754 | -0.373 | 2.62 | 3.76 | 5.17 | 3.07 | 5.08
TCAATGAGGTTAAAGATCAGGGAACGTGGCGTCG | 3.28 | 2.48 | -0.228 | 1.66 | 0.0519 | 4.25 | 5.03 | 5.65 | 5.03 | 5.65
GGAACGATGGCATTCGAGTTGATAGCATGGCGAT | -0.471 | -0.604 | -0.706 | -0.979 | -1.12 | -0.689 | 0.643 | -0.465 | -0.325 | -0.434
ACTATTAGTTGACTTGGGGCAACCGATACGACGC | 0.435 | 0.287 | 0.238 | 0.754 | 1.05 | -0.000395 | 0.902 | 0.242 | 0.327 | 0.389
ATCTCTATGTAACAAGTTCAGTGAAAGAGAGGAC | -0.00461 | 0.0801 | 0.289 | 0.189 | 0.769 | 0.267 | 0.597 | 0.532 | 0.31 | 0.575
GGAACCAGGGCAAGTTGATAGCAGAGTTTGATGG | 1.5 | 0.969 | 0.225 | 0.866 | 0.488 | 1.54 | 1.17 | 0.853 | -0.119 | 0.257
ATCGAAAGGGCGAGGTGAGTATAGAGAAAGGGAA | 0.707 | 0.563 | -0.0358 | 0.463 | 0.173 | 1.38 | 0.612 | 0.445 | 0.457 | 0.394
CGTCCAAGGTCCGCAGGTCAGTGAAAGCGACGTG | -0.0411 | -0.153 | -0.475 | -0.0275 | -1.05 | 0.735 | -0.507 | 0.0239 | -0.651 | -0.568
CCGACTGGGGCAGAACGGTTACCATACCATCCGG | -0.431 | -0.676 | -0.691 | -0.711 | -1.24 | -0.574 | 0.748 | -0.447 | -0.36 | -1.03
AGTACAGGGTCATCGTAGGCCAGAGTACGCACAG | 7.3 | 5.7 | 0.868 | 4.07 | 1.05 | 5.87 | 6.41 | 5.7 | 2.18 | 4.41
CCTTACGTGTCACTCCAGGTTATAGCATCGGAGT | 1.96 | 5.55 | 2.04 | 1.89 | 1.05 | 0.862 | 0.466 | 0.288 | -0.302 | -0.0102
TCTATTAGTTGACTAGGGCAACCGAAACAGCGGA | 0.843 | 0.805 | -0.0763 | 0.429 | 0.447 | 1.45 | 0.971 | 2.37 | 3.68 | 3.07
TCTTGTAGATCAAAAGGAGGTTAAGAAAGATCGA | 0.895 | 1.83 | 0.268 | 1.37 | -0.229 | 1.81 | 0.335 | 2.02 | 2.91 | 2.36
ATCTCTAGGTAAAGATACTTCAGTGAATGCAAAT | 0.262 | 0.149 | 0.0511 | 0.403 | 0.44 | 0.361 | 0.884 | 0.723 | 0.521 | 0.608
GTACCAAGATGAATAGGTCGTTGATGAGTAGGCG | -0.271 | -0.137 | -0.17 | -0.161 | -0.482 | 0.287 | 0.526 | -0.163 | -0.282 | -0.197
AATATAGGGTCATCGTAGGCCAGAGTACGCACAG | 7.57 | 6.66 | 2.71 | 5 | 1.56 | 6.26 | 7.29 | 6.57 | 3.61 | 5.37
TCAGACATGTGAAGGTAACTCAGGTACGCAGTCG | 0.329 | 1.23 | -0.167 | 0.691 | -0.43 | 0.662 | 0.745 | 1.37 | 3.48 | 2.63
ATATGTAGGTTAATGGTCATTCAGGTTGGTTCGC | 0.826 | 1.09 | 0.821 | 1.24 | 0.469 | 4.6 | 7.74 | 7.54 | 6.76 | 7.88
GTGACTGGGGCAAAGCAGGTTACCATAAGGTTGG | 0.845 | 0.956 | 0.27 | 0.924 | -0.272 | 2.5 | 2.32 | 2.83 | 0.397 | 1.36
TCTAGTTGGTCACGGAGGTCACACCCGACGGGTA | 3.19 | 3.31 | 2.4 | 3.2 | 0.762 | 3.73 | 3.54 | 4.03 | 3.5 | 3.66
ACAGACAGGTGAGTGAAGGTAACTTAGCTGGACG | 0.0414 | 0.0601 | -0.497 | -0.508 | -0.62 | -0.0817 | 0.693 | -0.15 | -0.0448 | -0.0872
